Compound activity: PubChem BioAssay, several laboratories
Shn3 inh set2 – Schnurri-3 reporter inhibition in Clone20 osteoblasts. Clone20 osteoblast Shn3 3'UTR firefly luciferase, 24 h. inhibition, % at 12.5 µM. hit rate 0.52% among 360,000. AID 588674;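 active = mean inhibition of at least 75% with every replicate also reaching 75%; inconclusive = mean inhibition at least 75% but some replicate below; inactive = mean inhibition below 75%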;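 note: 0% = median of neutral control wells and 100% = pilot-screen positive control compound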
EWS-Fli block – blocks EWS/Fli oncoprotein-driven transcription; A673 NR0B1-luciferase reporter, viability-normalised; inhibition, % at 12.6 µM; hit rate 0.67% among 350,000; AID 651661;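 active = mean inhibition of at least 50% after viability correction, with every replicate also passing that limit; inconclusive = mean reaches 50% but only one of two replicates passes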;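 note: firefly luciferase signal divided by Alamar Blue viability fluorescence both relative to DMSO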
ABHD5-PLIN5 inh – blocks binding of human ABHD5 to perilipin-5; Split G. princeps luciferase complementation, luminescence, 4 h; inhibition, % at 4 µM; hit rate 0.78% among 360,000; AID 602281;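 active = inhibition above the mean inhibition across every tested compound plus 3 SD, cut at about 22% in these data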;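 note: 0% = DMSO only wells and the 100% control is not disclosed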
Target sequence (Q00G26 whole entry, looked up): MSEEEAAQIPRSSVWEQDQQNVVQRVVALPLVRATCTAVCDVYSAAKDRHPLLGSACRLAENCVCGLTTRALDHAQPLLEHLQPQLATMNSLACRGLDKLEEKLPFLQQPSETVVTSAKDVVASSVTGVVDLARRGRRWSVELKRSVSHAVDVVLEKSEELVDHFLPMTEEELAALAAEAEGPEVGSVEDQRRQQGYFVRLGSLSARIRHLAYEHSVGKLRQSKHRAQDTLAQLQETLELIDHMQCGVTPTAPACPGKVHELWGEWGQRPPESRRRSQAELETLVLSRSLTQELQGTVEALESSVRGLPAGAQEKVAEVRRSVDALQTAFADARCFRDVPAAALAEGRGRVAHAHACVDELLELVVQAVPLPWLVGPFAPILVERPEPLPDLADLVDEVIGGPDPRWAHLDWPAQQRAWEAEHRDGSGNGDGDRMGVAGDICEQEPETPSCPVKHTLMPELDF
Target sequence (Q8WTS1 whole entry, looked up): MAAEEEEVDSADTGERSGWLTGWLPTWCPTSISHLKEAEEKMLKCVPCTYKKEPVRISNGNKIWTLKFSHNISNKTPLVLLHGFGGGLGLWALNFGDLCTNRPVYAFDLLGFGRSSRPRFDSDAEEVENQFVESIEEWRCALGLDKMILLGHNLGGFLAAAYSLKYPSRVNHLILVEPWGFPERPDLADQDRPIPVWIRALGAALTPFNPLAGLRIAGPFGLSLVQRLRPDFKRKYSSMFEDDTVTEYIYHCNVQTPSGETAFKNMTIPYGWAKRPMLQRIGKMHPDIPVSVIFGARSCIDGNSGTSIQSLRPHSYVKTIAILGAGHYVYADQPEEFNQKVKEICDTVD
TRPM1 prom inh – reduces MITF-dependent TRPM1 promoter luciferase signal; SK-MEL-5 TRPM1 promoter luciferase, 24 h; inhibition, % at 12.5 µM; hit rate 0.83% among 330,000; AID 488899;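 active = mean inhibition across replicates of 60% or more, whatever share of single replicates reaches that level; inconclusive = some that reach 60%, reason not given; inactive = mean inhibition across replicates below 60%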
PAX8 reporter – lowers PAX8-driven luciferase in RMG-I cells; inhibition, % at 12.6 µM; RMG-I TPO-luciferase reporter, SteadyGlo, 24 h; hit rate 1.2% among 360,000; AID 652154;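 active = mean replicate inhibition at least 60% with every replicate also reaching 60%; inconclusive = only one of the two criteria is met; inactive = mean below 60% and not all replicates reaching 60%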;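 note: luciferase light reporting Pax8 driven TPO promoter activity; plate controls were median of neutral control wells for no effect and mitoxantrone controls for full effect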
Peg3 promoter – inhibitors of Peg3 promoter. HeLa PEG-Prom luciferase reporter, luminescence, overnight. inhibition, % at 20 µM. hit rate 1.7% among 360,000;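 active = inhibition of at least 50% at 20 µM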
Numbers without * were called inactive; ! = not active in a repeat. Most compounds without a hit are left out; they make up all but 3% or so of the library.

How did COc1ccc(NC(=O)Nc2ccc3c(c2)CC(=O)N([C@@H](C)CO)C[C@H](C)[C@H](CN(C)Cc2ccc(-c4ccccc4)cc2)O3)cc1 do in these assays?
EWS-Fli block: 9.1; PAX8 reporter: 22.4

What do the screens show for `CC(C)CC#Cc1ccc2c(c1)O[C@H](CN(C)S(=O)(=O)c1ccc(F)cc1)[C@H](C)CN([C@H](C)CO)S2(=O)=O`?
EWS-Fli block: 25.2; PAX8 reporter: 99.2*

What do the screens show for `Cc1ccccc1NC(=S)N(Cc1ccccn1)Cc1ccccc1Cl`?
Shn3 inh set2: -7.1; EWS-Fli block: 10.6; ABHD5-PLIN5 inh: -3.8; TRPM1 prom inh: 5.8; PAX8 reporter: -4.3; Peg3 promoter: 9.2

How did C[C@H]1CN([C@@H](C)CO)C(=O)c2cc(NC(=O)Cc3ccccc3)ccc2O[C@@H]1CN(C)C(=O)Nc1ccccc1 do in these assays?
EWS-Fli block: 0.1; PAX8 reporter: -4.4

How did CC(C)(C)OC(=O)N[C@@H](Cc1ccccc1)c1nnc(SCC(N)=O)o1 do in these assays?
Shn3 inh set2: 9.5; EWS-Fli block: -6.1; ABHD5-PLIN5 inh: 0.0; TRPM1 prom inh: -1.1; PAX8 reporter: -4.5; Peg3 promoter: 6.2

Results for O=C1C(Br)=C(c2ccccc2)C(c2ccccc2)=C1c1ccccc1 ?
Shn3 inh set2: 97.9*; ABHD5-PLIN5 inh: 9.8; TRPM1 prom inh: 80.0*; Peg3 promoter: 104.7*

How did C[C@H](O)C#Cc1ccc2c(c1)O[C@H](CN(C)Cc1ccc(-c3ccccc3)cc1)[C@H](C)CN([C@H](C)CO)S2(=O)=O do in these assays?
EWS-Fli block: 11.9; PAX8 reporter: 40.6

How did COc1cc(-c2onc3ccc(Br)cc23)cc(OC)c1OC do in these assays?
Shn3 inh set2: 3.4; EWS-Fli block: 55.8*; ABHD5-PLIN5 inh: 3.4; TRPM1 prom inh: 0.6; PAX8 reporter: 26.0; Peg3 promoter: 9.2

Results for Cc1ccc(-n2c(C)cc(/C=C3\SC(=O)NC3=O)c2C)cc1 ?
Shn3 inh set2: -56.9; EWS-Fli block: -113.1; ABHD5-PLIN5 inh: -7.0; TRPM1 prom inh: -76.2; PAX8 reporter: -233.0; Peg3 promoter: -237.0

Results for CCC(C)NS(=O)(=O)c1ccc(S(=O)(=O)N2CCCC3(CCCCC3)C2)cc1 (stereo not given) ?
Shn3 inh set2: 85.8*; ABHD5-PLIN5 inh: -8.9; TRPM1 prom inh: 19.4; PAX8 reporter: 24.9; Peg3 promoter: 24.1

Results for Fc1ccc(/C=C2\CCCC3=C2Nc2ncnn2C3c2ccc(F)cc2)cc1 (stereo not given) ?
Shn3 inh set2: 97.4*; ABHD5-PLIN5 inh: 17.3; TRPM1 prom inh: 87.8*; Peg3 promoter: 91.3*

What do the screens show for `COc1ccccc1N(O)C1CC(=O)N(c2ccc(F)cc2)C1=O` (stereo not given)?
Shn3 inh set2: 95.3*; ABHD5-PLIN5 inh: -2.4; TRPM1 prom inh: -5.2; Peg3 promoter: -1.6

Results for O=C(NCC(F)(F)F)[C@H]1[C@H](CO)[C@H]2Cn3c(cccc3=O)[C@H]2N1C(=O)C1CCC1 ?
EWS-Fli block: -3.6

How did COCC(=O)Nc1ccc2c(c1)C(=O)N(C)[C@H]1CC[C@H](CC(=O)NCc3cccc(F)c3)O[C@H]1CO2 do in these assays?
EWS-Fli block: -1.9; PAX8 reporter: 4.6

How did CC(=O)N1[C@@H]2Cn3c(ccc(-c4ccccc4)c3=O)[C@H]1[C@@H](C(=O)NCC1CC1)[C@@H]2CO do in these assays?
EWS-Fli block: 4.3; PAX8 reporter: -20.0

How did O=C(N/N=C/c1ccc(Cl)c([N+](=O)[O-])c1)c1cc(-c2ccccc2)nc2ccccc12 do in these assays?
Shn3 inh set2: 2.7; EWS-Fli block: 7.3; ABHD5-PLIN5 inh: 4.3; TRPM1 prom inh: 1.3; PAX8 reporter: -19.3; Peg3 promoter: 108.1*

Results for C[C@@H]1CN([C@@H](C)CO)C(=O)c2cc(NS(=O)(=O)c3ccc(F)cc3)ccc2O[C@@H](C)CCCCO[C@H]1CN(C)Cc1ccccc1 ?
EWS-Fli block: -4.4; PAX8 reporter: 23.2

Results for O=C1CN(S(=O)(=O)Cc2ccccc2)C[C@H]2[C@H](c3ccc(C#Cc4ccc(F)cc4)cc3)[C@H](CO)N12 ?
EWS-Fli block: 0.7; PAX8 reporter: 98.6*

Results for Oc1ccc(C[C@H]2CNC(=S)N2C[C@H]2CCCN2C[C@H](Cc2ccccc2)N2C[C@H](Cc3ccc(O)cc3)N(CCc3ccccc3)C2=S)cc1 ?
Shn3 inh set2: -9.5; EWS-Fli block: 21.5; ABHD5-PLIN5 inh: 13.4; PAX8 reporter: 27.0; Peg3 promoter: 75.8*

How did O=C(COc1ccccc1C(=O)NCc1ccccc1)Nc1ccccc1 do in these assays?
Shn3 inh set2: -8.2; EWS-Fli block: 14.5; ABHD5-PLIN5 inh: 0.3; TRPM1 prom inh: -1.8; PAX8 reporter: -7.1; Peg3 promoter: 14.8

How did COc1ccc(CN(C)C[C@H]2OCCCC[C@@H](C)Oc3ccc(NC(=O)C4CCCCC4)cc3C(=O)N([C@H](C)CO)C[C@@H]2C)cc1 do in these assays?
PAX8 reporter: 4.5

How did Cc1ccc(C(=O)NC(=O)CSc2nncn2C)cc1 do in these assays?
Shn3 inh set2: 6.3; EWS-Fli block: -1.4; ABHD5-PLIN5 inh: -4.4; TRPM1 prom inh: -4.9; PAX8 reporter: 4.9; Peg3 promoter: 10.5

How did O=C(Nc1cccc(F)c1)c1cc(S(=O)(=O)NCCC2=CCCCC2)ccc1F do in these assays?
Shn3 inh set2: 88.7*; ABHD5-PLIN5 inh: -13.3; TRPM1 prom inh: 18.2; PAX8 reporter: 22.4; Peg3 promoter: 14.8

Results for O=c1cc(-c2ccc(O)cc2)oc2c1ccc1ccccc12 ?
Shn3 inh set2: -14.9; EWS-Fli block: -16.1; ABHD5-PLIN5 inh: -10.7; TRPM1 prom inh: -40.9; PAX8 reporter: -52.0; Peg3 promoter: -16.9

How did C[C@@H]1CCCCO[C@@H](CN(C)Cc2ccc(C(F)(F)F)cc2)[C@H](C)CN([C@@H](C)CO)C(=O)c2cc(NS(=O)(=O)c3ccc(F)cc3)ccc2O1 do in these assays?
EWS-Fli block: 70.7*; PAX8 reporter: 104.9*

Results for Cc1ccc(C(=O)/C=C/Nc2ccccn2)cc1 ?
Shn3 inh set2: 68.9; ABHD5-PLIN5 inh: 4.5; TRPM1 prom inh: 70.5*; Peg3 promoter: 75.6*

What do the screens show for `Clc1ccc2c(N/N=C/c3ccccc3Br)ccnc2c1`?
Shn3 inh set2: 20.7; EWS-Fli block: 10.2; ABHD5-PLIN5 inh: 0.8; TRPM1 prom inh: 83.4*; PAX8 reporter: 20.0; Peg3 promoter: 84.0*

Results for CCCOc1ccc(C(=O)C(CN2CCOCC2)c2ccccc2)cc1 (stereo not given) ?
Shn3 inh set2: -15.8; ABHD5-PLIN5 inh: 5.8; TRPM1 prom inh: 36.5; Peg3 promoter: 94.4*

How did CCCNC(=O)N(C)C[C@@H]1Oc2cc(-c3ccc(C)cc3)ccc2S(=O)(=O)N([C@H](C)CO)C[C@H]1C do in these assays?
EWS-Fli block: 6.7
